# Where “and” joins values, the source holds several entries; their conditions need not be identical. Equal values may be shown once. The campaign covered roughly 6,400 compounds. About 610 (9.5%) were called active. No stated cut-off is given here; in the data, active means activity change below about -70%; inconclusive means no clear call, values can overlap the other calls; inactive means above that. This excerpt belongs to a sample that is enriched for actives. More than one record can exist for a structure, and the calls need not agree.
# Test: Toxoplasma gondii ME49Luc growth in HeLa cells, luciferase, no IFN-y, primary screen (AID 1259421)
# Details: T. gondii ME49Luc in HeLa, 72 h, stronger effect = lower value, concentration not given here
row,Compound,"activity change, negative = inhibition"
1,COc1cc2nccc(Oc3ccc(NC(=O)C4(C(=O)Nc5ccc(F)cc5)CC4)cc3)c2cc1OC,-93.3% (active)
2,NS(=O)(=O)c1cc2c(cc1Cl)NC(C(Cl)Cl)NS2(=O)=O (stereo unspecified),13.1% (inactive) and 33% (inactive)
3,CN1Cc2c(C(=O)OC(C)(C)C)ncn2-c2ccsc2C1=O,4.12% (inactive) and 13% (inactive)
4,CC(=O)[C@]1(O)Cc2c(O)c3c(c(O)c2[C@@H](O[C@H]2C[C@H](N)[C@H](O)[C@H](C)O2)C1)C(=O)c1ccccc1C3=O,-72.5% (active) and -66% (inactive) and -71.5% (active)
5,O=c1cc(N2CCOCC2)nc2c3ccccc3ccn12,7.41% (inactive)
6,CC(=O)NC[C@H]1CN(c2ccc(N3CCN(C(=O)CO)CC3)c(F)c2)C(=O)O1,6.07% (inactive)
7,CCNC(=O)Nc1ccc(-c2nc3c(c(N4CCOC[C@@H]4C)n2)CCN(C2COC2)C3)cc1,-37.1% (inactive)
8,O=C(O)CCCN1CCC(O[C@@H](c2ccc(Cl)cc2)c2ccccn2)CC1,24.8% (inactive)
9,CC(C)NC[C@@H](C(=O)N1CCN(c2ncnc3c2[C@H](C)C[C@@H]3O)CC1)c1ccc(Cl)cc1,9.17% (inactive)
10,COc1c(OC)c2occc2c2oc(=O)ccc12,9.46% (inactive)
11,CNC(=O)C1OC(n2cnc3c(NCc4cccc(I)c4)ncnc32)C(O)C1O (stereo unspecified),5.36% (inactive)
12,COCCOc1ccc2c(c1)ncn2-c1ccc2cccc(N3CCC(N)CC3)c2n1,-89.9% (active)
13,COC(=O)C1=C(C)NC(C)=C(C(=O)OCCCN2CCC(c3ccccc3)(c3ccccc3)CC2)[C@@H]1c1cccc([N+](=O)[O-])c1,-76.4% (active) and -90.4% (active)
14,COc1cc([C@@H]2c3cc4c(cc3[C@@H](O[C@@H]3O[C@@H]5CO[C@@H](C)O[C@H]5[C@H](O)[C@H]3O)[C@H]3COC(=O)[C@H]23)OCO4)cc(OC)c1O,-10.1% (inactive) and -3.38% (inactive) and 9.65% (inactive)
15,CC1(C)C(=O)NC2=C1C(=O)C(=O)c1ccccc12,-90% (active)
16,CC1(C)CC[C@]2(C(=O)O)CC[C@]3(C)C(=CCC4[C@@]5(C)CC[C@@H](O)C(C)(C)C5CC[C@]43C)C2C1 (stereo partly specified),10.1% (inactive)
17,CCOC(=O)[C@@H](N)CCC(=O)N[C@@H](CSCc1ccccc1)C(=O)N[C@@H](C(=O)OCC)c1ccccc1,-2.09% (inactive)
18,COc1cc(SC)ccc1C(=O)N1CCC(Cc2ccccc2)CC1,36.5% (inactive) and 48.1% (inactive)
19,C[C@]12C=CC(=O)C=C1CCC1C2C(=O)C[C@@]2(C)C1CC[C@]2(O)C(=O)CO (stereo partly specified),-0.495% (inactive)
20,CO/N=C(/C(=O)NC1C(=O)N2C(C(=O)O)=C(C[N+]3(C)CCCC3)CSC12)c1csc(N)n1 (stereo unspecified),6.5% (inactive)
21,C[N+](C)(C)[C@@H](Cc1c[nH]c(=S)[nH]1)C(=O)O,3.37% (inactive)
22,CC(C)(C)CC(C)(C)c1ccc(O)c(-n2nc3ccccc3n2)c1,47.6% (inactive)
23,Clc1cccc(C=NC=Nc2cccc(Cl)c2)c1,-3.22% (inactive)
24,O=C(O)CCCNC(=O)c1cccnc1,23.7% (inactive)
25,COc1c(O)cccc1O,9.75% (inactive)
26,Nc1ncnc2nc(-c3ccc(N4CCOCC4)nc3)cc(-c3cccc(Br)c3)c12,-21.2% (inactive) and -9.62% (inactive)

row,Compound,"activity change, negative = inhibition"
1,COCCn1c2c([n+](Cc3cnccn3)c1C)C(=O)c1ccccc1C2=O,-83.1% (active) and -81.3% (active)
2,O=C1c2ccccc2-n2c1nc1ccccc1c2=O,-48.4% (inactive)
3,CCOc1ccccc1N=Nc1c(C)[nH]n(-c2nc(-c3ccccc3)cs2)c1=O,-0.237% (inactive)
4,NC(=O)Nc1cc(-c2cccc(F)c2)sc1C(=O)N[C@H]1CCCNC1,-74.8% (active) and -87.7% (active)
5,Nc1nc(Nc2ccccc2)nc2c1ncn2C1OC(CO)C(O)C1O (stereo unspecified),3.98% (inactive)
6,COc1cc(S(C)=O)ccc1-c1nc2ncccc2[nH]1 (stereo unspecified),-7.2% (inactive) and 19.1% (inactive)
7,O=C(O)Cc1nn(Cc2nc3cc(C(F)(F)F)ccc3s2)c(=O)c2ccccc12,19.5% (inactive)
8,Cc1ccc(C(=O)Nc2ccc(CN3CCN(C)CC3)c(C(F)(F)F)c2)cc1C#Cc1cnc2cccnn12,-83% (active)
9,O=C(O)CCC/C=C/CC1COC(C(F)(F)F)OC1c1ccccc1O (stereo unspecified),0.246% (inactive)
10,O=C(CCCN1CCC(O)(c2cccc(C(F)(F)F)c2)CC1)c1ccc(F)cc1,30.3% (inactive)
11,Nc1ncnc2c1c(-c1cnc3[nH]ccc3c1)nn2C1CCCC1,-82.4% (active)
12,OC[C@H]1O[C@H](O[C@H]2O[C@H](CO)[C@@H](O)[C@H](O)[C@H]2O)[C@H](O)[C@@H](O)[C@@H]1O,7.53% (inactive)
13,CC(C)[C@@H](CS(=O)(=O)C(C)C)N1C(=O)[C@@](C)(CC(=O)O)C[C@H](c2cccc(Cl)c2)[C@H]1c1ccc(Cl)cc1,5.9% (inactive)
14,O=C(O)c1ccc(OCCn2ccnc2)cc1,-29.3% (inactive)
15,O=C(O)C(=O)Nc1cccc(-c2nn[nH]n2)c1,5.48% (inactive)
16,CC(=O)OCC(=O)[C@@]1(O)[C@@H](C)CC2C3CCC4=CC(=O)C=C[C@]4(C)[C@@]3(F)[C@@H](O)C[C@@]21C (stereo partly specified),-12.5% (inactive)
17,C[C@H]1[C@H](C)CC[C@]2(C(=O)O)CC[C@]3(C)C(=CCC4[C@@]5(C)C[C@@H](O)[C@H](O)[C@@](C)(CO)C5CC[C@]43C)[C@H]12 (stereo partly specified),14.3% (inactive)
18,Cc1cnc(Nc2ccc(N3CCN(C)CC3)cc2)nc1Nc1cccc(S(=O)(=O)NC(C)(C)C)c1,-76.6% (active)
19,CC[C@H](CO)Nc1nc(NCc2ccc(-c3ccccn3)cc2)c2ncn(C(C)C)c2n1,-75.6% (active)
20,Cc1cnc(CNC(=O)c2c(=O)c3ccc(N4CCCN(C)CC4)nc3n3c2sc2ccccc23)cn1,-82.2% (active)
21,N#C/C(=C\c1ccc(O)c(O)c1)C(=O)OCCc1cccs1,2.66% (inactive)
22,CS(=O)(=O)Nc1ccc2oc3c(OC(F)F)ccc(C(=O)Nc4c(Cl)cncc4Cl)c3c2c1,27.8% (inactive)
23,COc1cc(C)c2c(c1C=O)Oc1c(c(C)c(O)c3c1C(O)OC3=O)OC2=O (stereo unspecified),-5.42% (inactive)
24,C=CC(=O)Nc1cccc(Nc2nc(Nc3ccc(N4CCN(C(C)=O)CC4)cc3OC)ncc2C(F)(F)F)c1,15.7% (inactive)
25,O=C(CCCS)NC1CCN(C(=O)COc2ccc(Cl)cc2Cl)CC1,-3% (inactive)
26,CCC1(O)CC2CN(CCc3c([nH]c4ccccc34)C(C(=O)OC)(c3cc4c(cc3OC)N(C)C3C(O)(C(=O)OC)C(C(=O)OC)C5(CC)C=CCN6CCC43C65)C2)C1 (stereo unspecified),-82.9% (active)

row,Compound,"activity change, negative = inhibition"
1,C#C[C@]1(O)CC[C@H]2[C@@H]3CCc4cc(OC)ccc4[C@H]3CC[C@@]21C,9.24% (inactive)
2,Cc1[nH]c(/C=C2/C(=O)Nc3ccc(F)cc32)c(C)c1C(=O)NC[C@H](O)CN1CCOCC1,-69.2% (inactive)
3,CC1(O)CC(c2nc(-c3ccc4ccc(-c5ccccc5)nc4c3)c3c(N)nccn23)C1 (stereo unspecified),-27.9% (inactive)
4,COc1ccc2c(c1)c1c3n2CCN(C)C3=NCC1,14.7% (inactive)
5,Cn1c(=O)c2c(ncn2CCOC(=O)C(C)(C)Oc2ccc(Cl)cc2)n(C)c1=O,7.49% (inactive)
6,COC1C=COC2(C)Oc3c(C)c(O)c4c(c3C2=O)C2(C=C(NC(=O)/C(C)=C\C=C/C(C)C(O)C(C)C(O)C(C)C(OC(C)=O)C1C)C4=O)OCC(=O)O2 (stereo unspecified),-2.28% (inactive)
7,C#C[C@]1(O)CCC2C3CCC4=CC(=O)CC[C@@H]4C3CC[C@@]21CC (stereo partly specified),-16.7% (inactive)
8,O=C1c2c(O)ccc(O)c2C(=O)c2c(NCCNCCO)ccc(NCCNCCO)c21,-73.8% (active) and -3.38% (inactive)
9,C=C[C@@]1(C)CC(=O)[C@@]2(O)[C@](C)(O1)[C@@H](OC(C)=O)[C@@H](O)C1C(C)(C)CC[C@H](O)[C@@]12C (stereo partly specified),6.95% (inactive)
10,Cc1cc(-c2cc(OC(=O)c3ccccc3)ccc2Cl)cc2nnc(Nc3ccc(OCCN4CCCC4)cc3)nc12,7.81% (inactive)
11,CC(C)OC(=O)OCOP(=O)(CO[C@H](C)Cn1cnc2c(N)ncnc21)OCOC(=O)OC(C)C,-84% (active)
12,Cc1c(OCC(F)(F)F)ccnc1C[S@@](=O)c1nc2ccccc2[nH]1,83.6% (inactive)
13,C[C@H]1CCO[C@H]2Cn3cc(C(=O)NCc4ccc(F)cc4F)c(=O)c(O)c3C(=O)N21,25.9% (inactive)
14,Cc1[nH]cnc1CN1CCc2c(c3ccccc3n2C)C1=O,17% (inactive)
15,C[C@@H](NCCc1ccc(O)cc1)[C@@H](O)c1ccc(O)cc1,24.4% (inactive)
16,COC(=O)c1ccccc1NC(=O)c1ccc(F)cc1,31.7% (inactive) and 41.2% (inactive)
17,c1ncc(CC2CCNCC2)[nH]1,9.05% (inactive) and 12.6% (inactive)
18,Oc1cccc(-c2c3nc(c(-c4cccc(O)c4)c4ccc([nH]4)c(-c4cccc(O)c4)c4nc(c(-c5cccc(O)c5)c5ccc2[nH]5)C=C4)C=C3)c1,8.49% (inactive)
19,CC(=O)N1CCN(C)CC1,1.18% (inactive) and 9.84% (inactive)
20,O=C(C[C@H]1NCCC[C@@H]1O)Cn1cnc2cc(Br)c(Cl)cc2c1=O,-86% (active)
21,CCNC(=O)CCC/C=C/C[C@@H]1[C@H](C=C[C@H](O)CCc2ccccc2)[C@@H](O)C[C@@H]1O,-1.53% (inactive)
22,Brc1cccc(Nc2ncnc3cc4nc[nH]c4cc23)c1,3.71% (inactive)
23,COCCCCC(=NOCCN)c1ccc(C(F)(F)F)cc1,4.87% (inactive)
24,COc1cc(OC)c2c(=O)c(OC)c(-c3ccccc3)oc2c1,43.5% (inactive)

# From PubChem BioAssay AID1259421 (Broad Institute, 2018)
